Screening data deposited in PubChem BioAssay by Sanford-Burnham Center for Chemical Genomics.
Only some compounds are listed: those with a hit (about 1.4% of all), similar ones and a draw of the others.
APOBEC3A inh – inhibitors of human APOBEC3A DNA deaminase; 0.41% of 330,000 active; recombinant A3A, FAM/TAMRA ssDNA deamination fluorescence; inhibition, % at 20 µM; P31941;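 active = at least 40% inhibition at 20 µM here, with at most 30% in a related deaminase screen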
NPR2 activator – GC-B (human) receptor activation; HEK293-GC-B cells, CNP EC30, cGMP TR-FRET; 0% at EC30 CNP, 100% saturating CNP; AID 1920062; activation, % at 10 µM; 0.11% of 370,000 active;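 active = activation at 10 µM reaching about 35% in either raw or pattern-adjusted values, limit read from the data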
Target sequence (P20594 whole entry, looked up): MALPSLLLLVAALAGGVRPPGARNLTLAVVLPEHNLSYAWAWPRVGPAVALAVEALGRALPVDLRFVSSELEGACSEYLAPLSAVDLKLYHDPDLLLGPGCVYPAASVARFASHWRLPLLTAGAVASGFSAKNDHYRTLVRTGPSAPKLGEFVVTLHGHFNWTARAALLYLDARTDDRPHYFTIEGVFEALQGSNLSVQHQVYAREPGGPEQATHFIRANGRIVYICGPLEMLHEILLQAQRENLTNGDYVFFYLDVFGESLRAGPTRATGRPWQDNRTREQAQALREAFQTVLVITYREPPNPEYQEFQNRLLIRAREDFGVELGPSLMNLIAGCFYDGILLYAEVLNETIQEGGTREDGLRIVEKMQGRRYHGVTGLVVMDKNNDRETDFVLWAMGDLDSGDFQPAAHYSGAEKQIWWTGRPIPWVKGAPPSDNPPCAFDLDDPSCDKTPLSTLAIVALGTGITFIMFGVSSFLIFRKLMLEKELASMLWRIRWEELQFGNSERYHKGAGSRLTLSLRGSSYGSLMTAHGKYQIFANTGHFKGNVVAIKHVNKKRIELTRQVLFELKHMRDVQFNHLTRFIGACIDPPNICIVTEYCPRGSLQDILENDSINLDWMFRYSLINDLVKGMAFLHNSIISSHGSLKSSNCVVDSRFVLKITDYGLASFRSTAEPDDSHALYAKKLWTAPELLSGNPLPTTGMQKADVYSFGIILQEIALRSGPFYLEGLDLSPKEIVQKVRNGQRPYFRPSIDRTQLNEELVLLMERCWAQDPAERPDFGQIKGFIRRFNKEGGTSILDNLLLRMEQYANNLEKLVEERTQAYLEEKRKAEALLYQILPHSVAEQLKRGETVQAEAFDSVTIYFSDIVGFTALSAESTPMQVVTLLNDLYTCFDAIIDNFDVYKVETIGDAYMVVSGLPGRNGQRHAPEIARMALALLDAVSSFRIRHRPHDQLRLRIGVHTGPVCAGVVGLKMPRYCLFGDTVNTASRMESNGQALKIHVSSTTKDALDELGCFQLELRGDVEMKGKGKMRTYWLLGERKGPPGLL
APOBEC3G inh – inhibitors of human APOBEC3G DNA deaminase; Q9HC16; recombinant A3G, ssDNA deamination FAM/TAMRA fluorescence; inhibition, % at 20 µM; 0.28% of 330,000 active;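 active = inhibition of at least 40% at 20 µM, with no more than 30% in the related APOBEC3A deaminase screen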
GC-A act – GC-A (human) enzyme activation | HEK293 GC-A cells, cGMP TR-FRET, EC30 ANP; 0% at EC30 ANP, 100% saturating ANP | 0.14% of 370,000 active | activation, % at 10 µM | P16066 | AID 1671463; in the data active = activation above about 40%
FAS TE block – inhibitors of human fatty acid synthase thioesterase domain; P49327; recombinant FAS-TE, OMFH fluorogenic substrate, fluorescence endpoint; inhibition, % at 15 µM; 0.67% of 360,000 active; AID 602261;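 active = compounds whose normalised, plate-corrected inhibition of enzyme fluorescence in the single-dose primary screen is 50% or more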
APOBEC3A confirm – APOBEC3A (human) deaminase inhibition, confirmed; shares compounds with APOBEC3A inh; recombinant A3A, ssDNA deaminase UDG fluorescence assay; 63% of 1,400 active; inhibition, % at 20 µM; AID 493151;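 active = inhibition reaching a set limit, 80% of the first screen's cutoff, at 20 µM in any replicate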
UDG ctr A3A – UDG inhibition in APOBEC3A counter-screen | shares compounds with APOBEC3A inh | 1,000 tested, under 10 active | AID 504714 | UDG counterscreen, FAM/TAMRA uracil oligo fluorescence | inhibition, % at 20 µM; call rule not given here
Each line names hits and unclear results; the compound was inactive in the other large screens (follow-up assays come after a bar, where shown).

Cn1c(SCCC#N)nnc1-c1ccc(F)cc1	none (no result: NPR2 activator, GC-A act)
CCOC(=O)Cn1c(C)[n+](C)c2cc(Cl)c(Cl)cc21	APOBEC3A inh 87 | APOBEC3A confirm 81 | UDG ctr A3A inactive
O=C(CSc1nc2sc3c(c2c(=O)n1-c1ccc(Cl)cc1)CCCC3)c1ccccc1Cl	none (no result: APOBEC3A inh, APOBEC3G inh, FAS TE block)
COc1ccc(-n2cc(COC(=O)NCCc3c[nH]c4ccccc34)nn2)cc1	none (no result: APOBEC3A inh, APOBEC3G inh, FAS TE block)
O=C(Nc1c(-c2ccccc2)nc2ncccn12)C1CC1	none (no result: APOBEC3A inh, APOBEC3G inh, FAS TE block)
CCn1c(C)[n+](CCOCC[n+]2c(C)n(CC)c3cc(Cl)c(Cl)cc32)c2cc(Cl)c(Cl)cc21	APOBEC3A inh 78 | APOBEC3A confirm 88 | UDG ctr A3A inactive
Cc1nc2ccccc2n1CC(O)COCC1CC=CCC1 (stereo not drawn)	none
O=C(NCCCN1CCOCC1)c1sc2cc(Cl)ccc2c1Cl	none
Cc1ccc(-n2c(SCC(=O)Nc3ccccc3-c3ccccc3)nnc2-c2cccnc2)cc1	none (no result: APOBEC3A inh, APOBEC3G inh, FAS TE block)
Cc1ccc(S(=O)(=O)N(C)[C@H]2C[C@H]3c4[nH]c5c(-c6ccccc6)cccc5c4CCN3C(=O)[C@H]2[C@H](C)O)cc1	none (no result: APOBEC3A inh, APOBEC3G inh, FAS TE block)
COc1cc(OC)c(C(=O)N(CCc2ccccc2)Cc2ccccc2)cc1OC	APOBEC3A inh 64.9 | APOBEC3A confirm inactive | UDG ctr A3A inactive
Cc1ccc2nc(NC(=O)C3CCN(S(=O)(=O)c4cc([N+](=O)[O-])ccc4Cl)CC3)sc2c1	APOBEC3A inh 42 | APOBEC3A confirm inactive
N=C(N)Cc1ccccc1Sc1ccccc1	APOBEC3A inh 42.0 | APOBEC3A confirm inactive
Cc1ccccc1OCC(=O)N/N=C/c1ccc([N+](=O)[O-])o1	none
O=S1(=O)c2ccc(N3CCSCC3)cc2Oc2ccccc2CN1Cc1cn(Cc2ccc(Cl)cc2)nn1	none (no result: APOBEC3A inh, APOBEC3G inh, FAS TE block)
O=C1C2C3C=CC(C3)C2C(=O)N1c1ccncc1 (stereo not drawn)	APOBEC3A inh 83 | APOBEC3A confirm inactive | UDG ctr A3A inactive
O=C(CSc1nnnn1Cc1ccccc1)N1CCN(c2ccccc2)CC1	APOBEC3A inh 47 | APOBEC3A confirm inactive
COc1ccccc1NC(=O)c1ccccc1S(=O)(=O)c1ccccc1[N+](=O)[O-]	none
CC(=O)Nc1ccc(NC(=O)c2ccccc2S(=O)(=O)c2ccccc2[N+](=O)[O-])cc1	none
CS(=O)(=O)c1ccc(C(=O)N2CC(=O)Nc3ccccc32)cc1	APOBEC3A inh 54.3 | APOBEC3A confirm inactive
CCOc1ccc(NC(=O)c2cc3ccccc3cc2O)cc1	APOBEC3A inh 63 | APOBEC3A confirm 52 | UDG ctr A3A inactive
CSc1nc(-c2ccco2)nn1C(=O)Cc1ccccc1	APOBEC3A inh 94 | APOBEC3A confirm inactive | UDG ctr A3A inactive
COc1ccc(CC(=O)Nc2cccc(/C(C)=N/NC(=O)c3cccc([N+](=O)[O-])c3)c2)cc1	APOBEC3A inh 72 | APOBEC3A confirm inactive
O=C(NCCc1ccccc1)c1cc2ncc(Br)cn2n1	APOBEC3A inh 76 | APOBEC3A confirm 44 | UDG ctr A3A inactive
CCn1nnnc1SCC(=O)N1CCN(c2ccccc2)CC1	none
C[N+]1(CC(O)COCC2COc3ccccc3O2)CCOCC1 (stereo not drawn)	APOBEC3A inh 86 | APOBEC3A confirm 46
O=C(CSc1nnc(COc2ccccc2Cl)o1)NC(=O)NCc1ccco1	APOBEC3A inh 59 | APOBEC3A confirm 22 | UDG ctr A3A inactive
CCCn1c2c(c(=N)c3c1CCC3)CCC2	APOBEC3A inh 71.1 | APOBEC3A confirm 75.3 | UDG ctr A3A inactive
COC(=O)[C@]12C[C@H](CC(=O)N3CCCC3)C(=O)N(CCc3ccc(OC)c(OC)c3)C1=C[C@H](COCc1ccccc1)O[C@@H]2C	none (no result: APOBEC3A inh, APOBEC3G inh, FAS TE block)
CC1(C)CC(N2CCN(Cc3ccccc3)CC2)=CC(=[N+]2CCCCC2)C1	none
C[C@H]1[C@@H](c2ccccc2)Oc2c(Cl)cccc2S(=O)(=O)N1C	none (no result: APOBEC3A inh, APOBEC3G inh, FAS TE block)
COc1ccc2[nH]c(O)c(N=O)c2c1	APOBEC3A inh 54.1 | APOBEC3A confirm 53.3 | UDG ctr A3A inactive
